# Assay outcomes from PubChem.
# sEH inhibitor: soluble epoxide hydrolase inhibitors, primary screen, biochemical, human sEH. Bifunctional epoxide hydrolase 2 (Homo sapiens), P34913. recombinant human sEH enzymatic activity assay. inhibition, % at 2 µM. hit rate 0.34% among 91,000; in the data active = inhibition above about 80%
# CYP2C9 activ: human CYP2C9 activators, primary screen, biochemical, luminescence; Cytochrome P450 2C9 (Homo sapiens), P11712; AID 1024, 2008; hit rate 1.4% among 96,000; recombinant CYP2C9, luciferin-H conversion; active compounds read high; factor 1 = untreated enzyme, 0 = blocked; activation factor at 5 µM;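 active = activation factor of 2 or more for CYP2C9 at a 5 µM dose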
# sEH act: soluble epoxide hydrolase activators, primary screen, biochemical, human sEH; Bifunctional epoxide hydrolase 2 (Homo sapiens), P34913; purified human sEH enzymatic activity, activator screen; activation, % at 2 µM; hit rate 0.04% among 91,000; AID 717, 2007; in the data active = activation above about 37%
# CYP2C9 inhib: blockers of cytochrome P450 2C9 activity – biochemical, luminescence, ADME assay, primary screen; inhibition, % at 5 µM; CYP2C9 Supersomes, luciferin-H conversion; hit rate 20% among 96,000;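 active = blocking of liver enzyme CYP2C9 beyond about 50% at 5 µM, limit read from the data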
# CYP2C19 activ: human CYP2C19 activators, primary screen, biochemical, luminescence; recombinant CYP2C19, luciferin-H EGE luminescence; active compounds read high; 0 = fully inhibited enzyme, 1 = untreated enzyme; activation factor at 5 µM; 96,000 tested, under 10 active; Cytochrome P450 2C19 (Homo sapiens), P33261;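 active = activation factor of at least 2 at 5 µM in the primary screen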
# CYP2C19 inh: blockers of cytochrome P450 2C19 activity – biochemical, luminescence, ADME assay, primary screen | AID 778, 2007 | inhibition, % at 5 µM | CYP2C19 Supersomes, luciferin-H EGE luminescence, 30 min | hit rate 21% among 96,000 | P33261;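 active = CYP2C19 inhibition above a set limit at 5 µM in the primary screen, cut at about 50% in these data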
# A number is an active result; 0 = inactive; - = no result given. Sampled rows, rich in hits. Any-hit rate of the full collection: about 27%.
SMILES,sEH inhibitor,CYP2C9 activ,sEH act,CYP2C9 inhib,CYP2C19 activ,CYP2C19 inh
Cn1c(SCC(=O)N2CCN(c3ccccc3)CC2)nnc1-c1c[nH]c2ccccc12,-,0,-,0,0,54
CCCCCC(=O)Nc1nc(C)c(-c2csc(Nc3cc(Cl)ccc3OC)n2)s1,0,0,0,0,0,0
Cn1nnnc1SCc1ccc(C(=O)Nc2ccc(Br)cc2)cc1,0,0,0,0,0,0
CCCCOC(=O)CSc1nnc(-c2cc(OC)c(OC)c(OC)c2)o1,0,0,0,0,0,0
Cc1nc2cc(NS(=O)(=O)c3c(C)c(C)cc(C)c3C)ccc2s1,0,-,0,-,-,-
CCn1c(O)c(C=NCc2cccs2)c(=O)n(CC)c1=S,0,0,0,83,0,0
O=C(O)CCc1ccc(-c2ccc(F)cc2)n1Cc1ccco1,0,0,0,0,0,56.7
CCOC(=O)Cc1csc(NC(=O)c2cccc(OC)c2)n1,0,0,0,65.0,0,0
O=C(CCCOc1ccccc1)Nc1ccc2c(c1)OCCO2,0,0,0,55,0,81
Cc1ccc2[nH]c(=O)c(N3CCOCC3)c(-c3ccccc3)c2c1,0,0,0,0,0,0
CCN(CC)S(=O)(=O)c1cccc(-c2nnc(SC(C)C(N)=O)n2CCc2ccccc2)c1 (stereo unspecified),0,0,0,55.6,0,0
CCCOc1ccc(C(=O)N2CCCC2)cc1OC,0,0,0,0,0,0
CCn1c2ccccc2c2nnc(SCC(=O)NCc3cccs3)nc21,-,0,-,0,0,96
COc1ccc(C=NCC2COc3ccccc3O2)cc1OC (stereo unspecified),0,0,0,0,0,0
CCn1cc(/C=N\NC(=O)c2ccc3c(c2)c(C)c(C)n3Cc2ccccc2)c(C)n1,0,0,0,0,0,73
COc1cccc(C2(CSc3nnc(-c4cc(OC)c(OC)c(OC)c4)o3)OCCO2)c1,0,0,0,0,0,83.6
O=C(NCCNc1ccc([N+](=O)[O-])cc1C(F)(F)F)c1ccccc1F,0,0,0,0,0,91.5
CC(C)OC(=O)[C@H]1[C@H](c2ccc(Cl)cc2)[C@@](C#N)(C(N)=O)[C@@H]2C=CC(C(N)=O)=CN21,0,0,0,0,0,0
c1ccc2nc(N3CCOCC3)cnc2c1,0,0,0,0,0,0
COc1ccc(NC(=O)c2cc3cc(OC)ccc3oc2=N)cc1,-,0,-,0,0,0
COc1ccc2c(c1)c1c(n2C(C)=O)C(OC(C)=O)=NCC1,0,0,0,0,0,0
CCCCCCCC(=O)N/N=C/c1ccc(Br)cc1,0,0,0,0,0,75.4
O=S(=O)(C/C(=C/CO)S(=O)(=O)c1ccccc1)c1ccccc1,0,0,0,0,0,0
Cc1ccc(S(=O)(=O)N2CCCC2c2nc3ccccc3s2)cc1 (stereo unspecified),0,0,0,0,0,0
CCOc1ccc(-c2[nH]ncc2Oc2ccccc2OC)c(O)c1,0,0,0,98,0,99
SMILES,sEH inhibitor,CYP2C9 activ,sEH act,CYP2C9 inhib,CYP2C19 activ,CYP2C19 inh
CCCc1nc2oc3c(N4CCNCC4)ncnc3c2c2c1CCCC2,-,0,-,0,0,0
O=C(CN1C(=O)c2cccc3cccc(c23)C1=O)N1CCCCCC1,0,0,0,0,0,0
CNC(=O)Nc1cccc(NC(=O)NC)n1,-,0,-,0,0,0
COc1ccc(-c2nn(C)c(=O)c3ccccc23)cc1NC(=O)COc1ccc(C)cc1,0,0,0,0,0,0
CC1CCC(NC(=O)CN2CCCN(Cc3ccc(F)cc3Cl)C2=O)CC1 (stereo unspecified),-,0,-,0,0,0
COc1ccc(NC(=O)C(=O)NCCN2CCN(C(=O)c3cccs3)CC2)cc1,0,-,0,-,-,-
COc1ccc(OC)c(N(CC(=O)NCc2ccncc2)S(C)(=O)=O)c1,0,0,0,52,0,78
COc1ccc(N2C(=O)CCC2(C#N)c2ccc(Br)cc2)cc1 (stereo unspecified),0,0,0,0,0,57.2
